Compound activity deposited in PubChem by several laboratories.
Rows were chosen to be rich in hits. Some 1.3% of all compounds tested hit in one or more screens of this group.
MEX-5 binding: C. elegans MEX-5 TCR-2 RNA binding activity | Q9XUB2 | MEX-5/FITC-TCR2 RNA binding, fluorescence polarization; stronger effect = lower value | activity score (negative = inhibition of binding), % at 10 µM | 0.38% of 300,000 active;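 active = inhibition past about -25% in most replicates, and total fluorescence under double the plate's negative control median, limit read from the data; inconclusive = replicates evenly split on the limit, or fluorescence at least double controls; inactive = too little inhibition in most replicates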;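 note: 0% = DMSO and -100% = 5 µM competing unlabeled TCR2 RNA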
EBV gp42 block: blocks Epstein-Barr virus glycoprotein 42 binding. Q1HVG2. Fluorescence polarization binding assay, mP read-out. inhibition, % (tested at 21.74 µM). 0.42% of 220,000 active. AID 1085; in the data active = inhibition above about 50%
eLon inh: inhibits E. coli Lon protease. P0A9M0. purified E. coli Lon protease, fluorescence polarization. inhibition, % at 7.94 µM. 0.42% of 360,000 active; in the data active = inhibition above about 13%, passing the limit was not always enough;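 note: 0% = enzyme with probe and DMSO and 100% = no enzyme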
Target sequence (P0A9M0 whole entry, looked up): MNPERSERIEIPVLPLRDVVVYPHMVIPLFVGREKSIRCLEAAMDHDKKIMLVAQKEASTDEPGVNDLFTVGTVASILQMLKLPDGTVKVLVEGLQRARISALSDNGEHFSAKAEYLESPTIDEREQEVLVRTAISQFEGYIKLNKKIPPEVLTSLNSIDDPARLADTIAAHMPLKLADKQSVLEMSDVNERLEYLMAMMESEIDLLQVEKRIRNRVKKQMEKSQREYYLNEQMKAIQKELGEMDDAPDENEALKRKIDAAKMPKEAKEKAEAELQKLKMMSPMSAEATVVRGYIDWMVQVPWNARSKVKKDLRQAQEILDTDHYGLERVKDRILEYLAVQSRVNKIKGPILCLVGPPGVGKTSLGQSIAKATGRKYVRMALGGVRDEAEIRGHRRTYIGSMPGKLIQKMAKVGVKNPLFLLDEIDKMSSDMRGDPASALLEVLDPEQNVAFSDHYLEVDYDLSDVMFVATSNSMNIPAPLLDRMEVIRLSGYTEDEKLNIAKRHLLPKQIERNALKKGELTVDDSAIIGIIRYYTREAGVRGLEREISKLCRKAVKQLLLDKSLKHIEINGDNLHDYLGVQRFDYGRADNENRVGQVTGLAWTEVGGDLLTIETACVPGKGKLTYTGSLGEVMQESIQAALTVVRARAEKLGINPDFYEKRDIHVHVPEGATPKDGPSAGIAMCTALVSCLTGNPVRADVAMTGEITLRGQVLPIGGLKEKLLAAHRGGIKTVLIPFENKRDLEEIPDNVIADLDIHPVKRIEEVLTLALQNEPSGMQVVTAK
GLD-1 RNA inh: GLD-1-TGE RNA interaction inhibition (C. elegans); purified GLD-1 + fluorescein TGE RNA, fluorescence polarization; Q17339; 0.44% of 320,000 active; inhibition, % at 5.96 µM;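 active = percent inhibition above a per-plate cutoff, the plate mean of test compounds plus 3 SD, cut at about 30% in these data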;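 note: 0% = DMSO wells with GLD-1 and probe and 100% = wells lacking GLD-1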
Bcl-xL primary: blocks human Bcl-xL binding to Bim BH3 peptide. 0.7% of 320,000 active. AID 2129. GST-Bcl-xL / FITC-Bim BH3 peptide fluorescence polarization. Q07817. inhibition, % at 10.9 µM;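 active = inhibition above the mean of all tested compounds plus 3 SD, cutoff set per campaign, cut at about 30% in these data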;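 note: 0% = DMSO wells and 100% = unlabeled Bim-BH3 peptide competitor; inhibitors lower millipolarization by displacing the labeled peptide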
* hit, by the source's call; ? = inconclusive; . = not tested or not shown.

SMILES	MEX-5 binding	EBV gp42 block	eLon inh	GLD-1 RNA inh	Bcl-xL primary
CC(=O)c1ccc(NC(=O)c2ccc3nc(-c4ccco4)c(-c4ccco4)nc3c2)cc1	-6	99*	-6	13	39*
O=C(CNC(=O)c1sc2ccccc2c1Cl)NCc1ccc(F)cc1	5	.	-1	-4	-3
N#Cc1c(NC(=O)CSc2nnc(-c3ccco3)n2-c2ccccc2)sc2c1CCC2	-2	-16	-20	-2	-2
Fc1ccc(N=c2ssnc2Cl)c(F)c1	-30*	-21	0	9	3
O=C(N=C1SC2CS(=O)(=O)CC2N1Cc1ccccc1Cl)C1CC1 (stereo unspecified)	0	.	2	3	2
Cc1cc(NC(=NC2CC2)c2ccccc2F)n(-c2ccccc2)n1	2	2	-2	5	0
Cc1ccc(S(=O)(=O)Nc2nc3ccccc3nc2NCc2ccco2)cc1	2	18	38*	25	40*
NC(=O)c1sc2nnc(-c3ccccc3)c(-c3ccccc3)c2c1N	-53*	-6	-22	-5	2
COc1ccc(CCn2c(=N)c(C(=O)NC3CCCCC3)cc3c(=O)n4ccccc4nc32)cc1	-45*	.	-3	0	9
CCOc1cc(C(c2c(C)[nH][nH]c2=O)c2c(C)[nH][nH]c2=O)cc([N+](=O)[O-])c1O	-68*	.	8	0	5
CCOc1cccc(C(=O)Nc2ccccc2N2CCN(C(=O)C(C)C)CC2)c1	-1	-14	-5	2	1
COc1ccc(-c2noc3c2-c2nc(-c4cccc(C)c4)sc2CC3)cc1	1	.	-1	2	-2
C=CCN1C(=O)/C(=C\C=C2\N(C)c3ccccc3C2(C)C)SC1=S	-1	90*	-108	-31	-29
CC[C@H](C)[C@H](NS(=O)(=O)c1ccc(C)cc1)C(=O)N1CCC(C(=O)N[C@H](C(=O)O)C(C)C)CC1	-2	-18	-2	6	41*
CCn1c2ccccc2c2cc([N+](=O)[O-])ccc21	2	-21	-5	9	0
O=C(Nc1ccc(N2CCOCC2)cc1)c1ccc2nc(-c3ccco3)c(-c3ccco3)nc2c1	-1	-5	-8	4	0
Nc1nc(N)nc(-c2cc(O)ccc2O)n1	.	.	9	10	13
CC1(C(=O)O)CCN1C(=O)c1cccnc1Oc1ccccc1 (stereo unspecified)	.	.	-1	.	.
CC(=O)NNc1cc(N2CCOCC2)nc(N2CCOCC2)n1	4	-8	-14	-30	0
CNc1ccc(/C=C(\C#N)c2ccccn2)cc1[N+](=O)[O-]	-6	-27	2	15	37*
O=[N+]([O-])c1ccccc1C(O)Cc1ccccn1 (stereo unspecified)	.	.	2	.	.
CCOC(=O)C1=NN(c2ccccc2)C2C(=O)N(c3ccccc3OC)C(=O)C12 (stereo unspecified)	-2	3	13	-4	3
COc1ccccc1OCC(=O)NCCSCc1cccc(Cl)c1	-2	-8	-1	2	-5
CN(CC(=O)Nc1ccc(F)c(F)c1F)C(=O)CCCSc1nc2ccccc2[nH]1	0	.	-18	4	4
NC(=O)c1ccsc1NC(=O)CSc1nncs1	.	.	-11	.	.
SMILES	MEX-5 binding	EBV gp42 block	eLon inh	GLD-1 RNA inh	Bcl-xL primary
COCCN1C=C2C(=O)C(C)(OC(=O)CCC(=O)OC)C(=O)C(Br)=C2C=C1c1ccc(OC)cc1 (stereo unspecified)	-18	.	17	18	37*
O=C(CC1SC(N2CCCCC2)=NC1=O)Nc1cccc(C(=O)Nc2ncccc2O)c1 (stereo unspecified)	-2	.	-8	5	2
CCCCN(C)C(=O)c1cccc(OC2CCN(CC(C)(C)C)CC2)c1	-31*	.	1	-3	3
CC(Cc1ccc(O)c(O)c1)C(C)Cc1ccc(O)c(O)c1 (stereo unspecified)	-36*	.	.	15	31*
Cc1cc(-c2ccco2)c(C#N)c2nc3ccccc3n12	-20	.	4	-14	85*
COc1ccc2nc(SC)c(C#N)cc2c1	0	2	-8	-2	3
O=C(NCCO)Nc1ccc2nc(-c3ccco3)c(-c3ccco3)nc2c1	.	49	.	78*	136*
O=C(NC(=S)NNS(=O)(=O)c1ccccc1)c1cccnc1	?	0	17	6	6
O=C(CSc1nnc(SCc2ccccc2)s1)N/N=C/C=C\c1ccco1	0	53*	-5	1	1
NC(=O)c1c(NC(=O)C2COc3ccccc3O2)sc2c1CCN(Cc1ccccc1)C2 (stereo unspecified)	-62*	-98	-306	-64	-44
CN1C(=O)/C(=C/c2ccccc2OCc2cccc(F)c2)NC1=S	-4	-10	11	8	-2
CCOC(=O)C(Cc1c[nH]c2ccc([N+](=O)[O-])cc12)(NC(C)=O)C(=O)OCC	.	.	-11	.	.
COc1ccc(CCNC(=O)COc2nsnc2N2CCOCC2)cc1OC	-4	82*	-8	6	5
O=C1CC(c2ccco2)CC2=C1C=Nc1ccccc1N2 (stereo unspecified)	0	11	4	2	6
COc1ccc(C(=O)c2sc3nc(C)cc(-c4cccs4)c3c2N)cc1	-44*	102*	-74	.	.
CC1CCCCN1CCNC(=O)C1CCCN(c2ncnc3c2nc2n3CCCCC2)C1 (stereo unspecified)	-2	.	3	15	39*
Cc1ccc(NC(=O)CSc2nnc(C)n2-c2ccccc2)cc1	2	-4	11	-1	-4
CCOn1c(=O)c(-c2cc3ccccc3o2)[n+]([O-])c2ccccc21	-43*	-14	-9	19	13
CCC1(c2ccccc2)NC(=O)N(CC(=O)N(CC(=O)Nc2ccccc2C(F)(F)F)Cc2ccco2)C1=O (stereo unspecified)	0	.	-8	9	-7
N=c1c(C(=O)NCC2CCCO2)cc2c(=O)n3ccccc3nc2n1Cc1ccccc1Cl (stereo unspecified)	-46*	.	10	-5	0
S=c1[nH]c2ccccc2n2c(=S)[nH]nc12	-42*	.	-34	2	15
Cc1cccc(NC(=O)CCS(=O)(=O)c2ccc3c(c2)NC(=O)CS3)n1	1	.	11	23	31*
CC1(C)CC(=O)C2=C(C1)N(CCN1CCOCC1)C1=C(C(=O)CC(C)(C)C1)C2c1cccc(Cl)c1	-2	-12	-9	-6	2
